# Reference: PubChem BioAssay (NCATS)
# Records with an inconclusive call do not appear. Where a call stands in place of a potency, no number is given. Unmarked numbers belong to inactive results. Activity calls are given as the source filed them. Calls come from the whole dose curve; as a rule, active = well fitted inhibition curve with a large enough effect; inconclusive = small, poorly fitted or top-dose-only effect; inactive = flat fitted curve, though single readings scatter.
# Legend:
# [1] = qHTS profiling for inhibitors of Plasmodium falciparum proliferation (AID 504749); for all read-outs here: nearly all actives have a fitted effect of over 60% in size; details: P. falciparum in erythrocytes, SYBR Green DNA, 72 h; for activity, negative = inhibition: at 28.7 µM (top of the series)
# Method in brief: (§1)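 P. falciparum-infected erythrocytes (0.3% parasitemia, 2.5% hematocrit) incubated with compound 72 h at 37 C, 5% CO2. Parasite DNA detected by SYBR Green after lysis, overnight at room temperature; normalised to 0.29 uM artemisinin and DMSO.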
# 7G8 = assay: as above; details: P. falciparum in erythrocytes, SYBR Green DNA, 72 h; series mostly up to 28.7 µM
# Method in brief: as §1
# AA1029 = assay: as above; details: P. falciparum in erythrocytes, SYBR Green DNA, 72 h; series mostly up to 28.7 µM
# Method in brief: as §1
# AS120 = assay: as above; details: P. falciparum in erythrocytes, SYBR Green DNA, 72 h; series mostly up to 28.7 µM
# Method in brief: as §1
# ATS189 = assay: as above; details: P. falciparum in erythrocytes, SYBR Green DNA, 72 h; series mostly up to 28.7 µM
# Method in brief: as §1
# ATS95 = assay: as above; details: P. falciparum in erythrocytes, SYBR Green DNA, 72 h; series mostly up to 28.7 µM
# Method in brief: as §1
# C2A = assay: as above; details: P. falciparum in erythrocytes, SYBR Green DNA, 72 h; series mostly up to 28.7 µM
# Method in brief: as §1
# CP185 = assay: as above; details: P. falciparum in erythrocytes, SYBR Green DNA, 72 h; series mostly up to 28.7 µM
# Method in brief: as §1
# CP191 = assay: as above; details: P. falciparum in erythrocytes, SYBR Green DNA, 72 h; series mostly up to 28.7 µM
# Method in brief: as §1
# CP217 = assay: as above; details: P. falciparum in erythrocytes, SYBR Green DNA, 72 h; series mostly up to 28.7 µM
# Method in brief: as §1
# CP237 = assay: as above; details: P. falciparum in erythrocytes, SYBR Green DNA, 72 h; series mostly up to 28.7 µM
# Method in brief: as §1
# CP238 = assay: as above; details: P. falciparum in erythrocytes, SYBR Green DNA, 72 h; series mostly up to 28.7 µM
# Method in brief: as §1
# CP247 = assay: as above; details: P. falciparum in erythrocytes, SYBR Green DNA, 72 h; series mostly up to 28.7 µM
# Method in brief: as §1
# 3D7 = assay: as above; details: P. falciparum in erythrocytes, SYBR Green DNA, 72 h; series mostly up to 28.7 µM
# Method in brief: as §1
# CP192 = assay: as above; details: P. falciparum in erythrocytes, SYBR Green DNA, 72 h; series mostly up to 28.7 µM
# Method in brief: as §1
# CP194 = assay: as above; details: P. falciparum in erythrocytes, SYBR Green DNA, 72 h; series mostly up to 28.7 µM
# Method in brief: as §1
# CP201 = assay: as above; details: P. falciparum in erythrocytes, SYBR Green DNA, 72 h; series mostly up to 28.7 µM
# Method in brief: as §1
# CP211 = assay: as above; details: P. falciparum in erythrocytes, SYBR Green DNA, 72 h; series mostly up to 28.7 µM
# Method in brief: as §1
# CP215 = assay: as above; details: P. falciparum in erythrocytes, SYBR Green DNA, 72 h; series mostly up to 28.7 µM
# Method in brief: as §1
# CP203 = assay: as above; details: P. falciparum in erythrocytes, SYBR Green DNA, 72 h; series mostly up to 28.7 µM
# Method in brief: as §1
# Potency is the fitted concentration of half-maximal effect.
structure (smiles),measurement,setting,value
COC(=O)[C@H]1[C@H]2CC3c4[nH]c5ccccc5c4CCN3C[C@@H]2CC[C@@H]1O (stereo partly drawn),"activity, negative = inhibition",[1]; parasite line A,14.5%
same,"activity, negative = inhibition",[1]; parasite line B,13.8%
same,Potency,7G8,inactive
same,Potency,AA1029,inactive
same,Potency,AS120,inactive
same,Potency,ATS189,inactive
same,Potency,ATS95,inactive
same,Potency,C2A,inactive
same,Potency,CP185,inactive
same,Potency,CP191,inactive
same,Potency,CP217,inactive
same,Potency,CP237,inactive
same,Potency,CP238,inactive
same,Potency,CP247,inactive
COCC(=O)Nc1cc(Sc2ccccc2)ccc1N=C(NC(=O)OC)NC(=O)OC,"activity, negative = inhibition",[1]; parasite line A,17.1%
same,"activity, negative = inhibition",[1]; parasite line B,26.6%
same,Potency,3D7,inactive
same,Potency,AA1029,inactive
same,Potency,AS120,inactive
same,Potency,ATS189,inactive
same,Potency,ATS95,inactive
same,Potency,C2A,inactive
same,Potency,CP185,inactive
same,Potency,CP191,inactive
same,Potency,CP192,inactive
same,Potency,CP194,inactive
same,Potency,CP201,inactive
same,Potency,CP211,inactive
same,Potency,CP215,inactive
same,Potency,CP217,inactive
same,Potency,CP237,inactive
same,Potency,CP238,inactive
same,Potency,CP247,inactive
CCOc1ccc2c(c1)C(C)=CC(C)(C)N2,"activity, negative = inhibition",[1]; parasite line A,-19.3%
same,"activity, negative = inhibition",[1]; parasite line B,-4.99%
same,Potency,7G8,inactive
same,Potency,AA1029,inactive
same,Potency,AS120,inactive
same,Potency,ATS189,inactive
same,Potency,ATS95,inactive
same,Potency,C2A,inactive
same,Potency,CP185,inactive
same,Potency,CP191,inactive
same,Potency,CP192,inactive
same,Potency,CP194,inactive
same,Potency,CP201,inactive
same,Potency,CP211,inactive
same,Potency,CP217,inactive
same,Potency,CP237,inactive
same,Potency,CP238,inactive
same,Potency,CP247,inactive
CC1=C(/C=C/C(C)=C/C=C/C(C)=C/CO)C(C)(C)CCC1,Potency,7G8,10 µM (active)
same,Potency,CP192,inactive
same,Potency,CP194,inactive
same,Potency,CP201,inactive
same,Potency,CP211,inactive
same,Potency,CP217,10 µM (active)
CCN(CC)CCOc1ccc(-c2nc3cc(Cl)ccc3s2)cc1,Potency,7G8,11.2 µM (active)
same,Potency,AS120,inactive
same,Potency,ATS189,inactive
same,Potency,CP185,inactive
same,Potency,CP192,inactive
same,Potency,CP194,inactive
same,Potency,CP201,inactive
same,Potency,CP211,inactive
same,Potency,CP215,inactive
same,Potency,CP217,inactive
same,Potency,CP238,inactive
C#C[C@]1(O)CC[C@H]2[C@@H]3CCC4=CCCC[C@@H]4[C@H]3C(=C)C[C@@]21CC,Potency,7G8,inactive
same,Potency,C2A,inactive
same,Potency,CP191,10 µM (active)
same,Potency,CP192,inactive
same,Potency,CP194,inactive
same,Potency,CP201,inactive
same,Potency,CP203,inactive
same,Potency,CP211,inactive
same,Potency,CP215,inactive
same,Potency,CP237,inactive
O=C(Nc1cccc(C(F)(F)F)c1)c1cc(Br)cc(Br)c1O,Potency,[1]; parasite line B,10 µM (active)
same,Potency,7G8,6.31 µM (active)
same,Potency,AS120,12.6 µM (active)
same,Potency,CP203,15.1 µM (active)
same,Potency,CP211,12 µM (active)
same,Potency,CP215,12 µM (active)
same,Potency,CP217,8.91 µM (active)
same,Potency,CP247,8.91 µM (active)
CC(=O)Oc1c(C)cc(OCC(O)CNC(C)C)c(C)c1C (stereo not drawn),Potency,3D7,inactive
same,Potency,7G8,inactive
same,Potency,AA1029,inactive
same,Potency,AS120,inactive
same,Potency,ATS189,inactive
same,Potency,ATS95,inactive
same,Potency,C2A,inactive
same,Potency,CP185,inactive
same,Potency,CP191,inactive
same,Potency,CP192,inactive
same,Potency,CP194,inactive
same,Potency,CP201,inactive
same,Potency,CP203,inactive
same,Potency,CP211,inactive
same,Potency,CP215,inactive
same,Potency,CP217,inactive
same,Potency,CP237,inactive
same,Potency,CP238,inactive
same,Potency,CP247,inactive
CCCCCCCC/C=C\CCCCCCCC(=O)O,"activity, negative = inhibition",[1]; parasite line A,12.9%
same,Potency,3D7,inactive
same,Potency,7G8,inactive
same,Potency,AA1029,inactive
same,Potency,AS120,inactive
same,Potency,ATS189,inactive
same,Potency,ATS95,inactive
same,Potency,C2A,inactive
same,Potency,CP185,inactive
same,Potency,CP191,inactive
same,Potency,CP192,inactive
same,Potency,CP194,inactive
same,Potency,CP201,inactive
same,Potency,CP211,inactive
same,Potency,CP215,inactive
same,Potency,CP217,inactive
same,Potency,CP237,inactive
same,Potency,CP238,inactive
same,Potency,CP247,inactive
COC(=O)CCC(=O)CN,"activity, negative = inhibition",[1]; parasite line A,6.69%
same,"activity, negative = inhibition",[1]; parasite line B,8.06%
same,Potency,3D7,inactive
same,Potency,AA1029,inactive
same,Potency,AS120,inactive
same,Potency,ATS189,inactive
same,Potency,ATS95,inactive
same,Potency,C2A,inactive
same,Potency,CP185,inactive
same,Potency,CP191,inactive
same,Potency,CP192,inactive
same,Potency,CP201,inactive
same,Potency,CP203,inactive
same,Potency,CP211,inactive
same,Potency,CP215,inactive
same,Potency,CP217,inactive
same,Potency,CP237,inactive
same,Potency,CP238,inactive
same,Potency,CP247,inactive
CC(C)=O,"activity, negative = inhibition",[1]; parasite line A,-12.1%
same,Potency,3D7,inactive
same,Potency,7G8,inactive
same,Potency,AA1029,inactive
same,Potency,AS120,inactive
same,Potency,ATS189,inactive
same,Potency,C2A,inactive
same,Potency,CP185,inactive
same,Potency,CP191,inactive
same,Potency,CP192,inactive
same,Potency,CP194,inactive
same,Potency,CP201,inactive
same,Potency,CP203,inactive
same,Potency,CP211,inactive
same,Potency,CP215,inactive
same,Potency,CP217,inactive
same,Potency,CP237,inactive
same,Potency,CP238,inactive
same,Potency,CP247,inactive
CC[C@@]1(O)C(=O)OCc2c1cc1n(c2=O)Cc2cc3c([N+](=O)[O-])cccc3nc2-1,Potency,[1]; parasite line A,4.47 µM (active)
same,Potency,3D7,5.01 µM (active)
same,Potency,7G8,5.01 µM (active)
same,Potency,AA1029,7.08 µM (active)
same,Potency,AS120,5.01 µM (active)
same,Potency,ATS189,7.94 µM (active)
same,Potency,ATS95,5.01 µM (active)
same,Potency,C2A,7.94 µM (active)
same,Potency,CP185,8.91 µM (active)
same,Potency,CP191,11.2 µM (active)
same,Potency,CP194,12 µM (active)
same,Potency,CP215,13.5 µM (active)
same,Potency,CP217,10 µM (active)
same,Potency,CP237,3.98 µM (active)
same,Potency,CP238,8.91 µM (active)
same,Potency,CP247,11.2 µM (active)
